Source: PubChem BioAssay (NCI)
Values joined by “and” are separate entries in the source; they are usually repeats but may differ in a detail not shown here. Equal values may be shown once. About 83,000 compounds went through this panel and 20% of them were active in at least one assay; those are over-represented in the sample as a whole.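 Single-dose data. Exposure time 48 hours. Values below 10 considered active.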 Active and inactive are the calls of the source.

The molecules below were run on HL-60(TB) leukemia (assay: NCI-60 one-dose screen, 48 h (100 = growth as untreated, 0 = no growth, -100 = all killed)). Conditions: 10 µM unless noted.

| Structure (SMILES) | growth |
| --- | --- |
| C[C@]12CC[C@@H]3c4ccc(O)cc4CC[C@H]3[C@@H]1C[C@H](O)[C@@H]2O | 112% (inactive) |
| CCOC(=O)c1cn2ncnc(Oc3ccc(NC(=O)NCCN4CCOCC4)c(Cl)c3)c2c1C | 101% (inactive) |
| Clc1ccc(/C=N\N=c2\scc(-c3ccc(Cl)cc3)n2/N=C/c2ccc(Cl)cc2)cc1 | 84.5% (inactive) |
| N#Cc1c2c(nn(-c3ccccc3)c1=O)C(O)=C([N+](=O)[O-])C(c1ccccc1)C2 (stereo not drawn) | 58.5% (inactive) |
| CN1C(=O)N(C)C2Nn3c(s/c(=C\c4ccc(Cl)cc4Cl)c3=O)=NC21 (stereo not drawn) | 41.5% (inactive) |
| O=C1C=CC(=O)N1c1ccc2ccccc2c1 | 83.9% (inactive) and 88.8% (inactive) |
| COc1cc(/C=C/C(=O)c2ccc(Nc3ncnc4cc(OC)c(OC)cc34)cc2)cc(OC)c1 | 94.2% (inactive) |
| O=C(/C=C/c1ccc(Cl)cc1)c1ccc(Br)cc1 | 81.4% (inactive) |
| O=C1CCc2c(sc3[nH]c(=S)n(-c4ccc(OC(F)(F)F)cc4)c(=O)c23)C1 | 39.7% (inactive) |
| COc1ccc(CCN(C)CCCC(C#N)(c2ccc(OC)c(OC)c2)C(C)C)cc1OC (stereo not drawn) | 92.4% (inactive) and 72.5% (inactive) and 104% (inactive) |
| CCOC(=O)c1csc(N)n1 | 95.1% (inactive) and 98.1% (inactive) |
| COc1ccc(\C=N/N=C(N)/C(N)=N\N=C/c2ccc(OC)cc2)cc1 | 91.5% (inactive) |
| O=c1cc(-c2cccnc2)oc2c1ccc1ccccc12 | 83.4% (inactive) |
